# Source: PubChem BioAssay
# The source made the active and inactive calls.
# Columns and labels:
# [1] = tested on: Plasmodium falciparum Sir2 (PF13_0152, Sir2A); assay: pfSir2 binders on small-molecule microarrays, primary screen, biochemical, small-molecule microarray, 635 nm fluorescence (AID 1098); conditions: small-molecule microarray binding, fluorescence 635 nm; higher = more signal;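 also: score merges spot fluorescence intensity with its signal-to-noise ratio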
# [2] = small-molecule microarray binders of probe aDKK1, primary screen, biochemical, biotinylated probe, 635/667 nm fluorescence (AID 1099); conditions: higher = more signal;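 also: score merges 667nm spot fluorescence with signal to noise across triplicate slides; reference of the scale not given here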
# [3] = small-molecule microarray binders of probe aCHRDL2, primary screen, biochemical, biotinylated probe, 635/667 nm fluorescence (AID 1100); conditions: higher = more signal
# [4] = splicing luciferase reporter signal modulators, primary screen, spliceosome inhibition project, cell-based, HEK293, splice +/- reporter (AID 1101); conditions: luminescence, 24 h, higher = more signal, called active from +8 up or from −8 down;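 also: HEK293 cells carrying a splicing-competent luciferase reporter gene; test concentration not given here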
# [5] = target: Fibroblast growth factor 10 (Homo sapiens) (UniProt O15520); assay: FGF10 binders on small-molecule microarrays, primary screen, biochemical, small-molecule microarray, 635 nm fluorescence (AID 1102); conditions: FGF10 binding, fluorescence 635 nm, higher = more signal
# [6] = tested on: glycogen synthase kinase-3 (GSK3A per assay name; protocol says GSK3B); assay: GSK3 binders on small-molecule microarrays, primary screen, biochemical, small-molecule microarray, 635 nm fluorescence, GSK3A (AID 1103); conditions: small-molecule microarray binding, fluorescence 635 nm; higher = more signal; also: the record names both GSK3A and GSK3B
# [7] = target: Epidermal growth factor receptor (Homo sapiens) (UniProt P00533); assay: EGFR binders on small-molecule microarrays, primary screen, biochemical, small-molecule microarray, 635 nm fluorescence (AID 1104); conditions: EGFR binding, higher = more signal;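 also: score merges 667 nm emission intensity with spot signal to noise over triplicate slides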
# [8] = target: Follistatin-related protein 3 (Homo sapiens) (UniProt O95633); assay: FSTL3 binders on small-molecule microarrays, primary screen, biochemical, small-molecule microarray, 635 nm fluorescence (AID 1105); conditions: FSTL3 binding, higher = more signal;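 also: score merges emission near 667 nm and signal to noise per printed spot across three slides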
# [9] = target: Dickkopf-related protein 1 (Homo sapiens) (UniProt O94907); assay: DKK1 binders on small-molecule microarrays, primary screen, biochemical, small-molecule microarray, 635 nm fluorescence scan (AID 1106); conditions: DKK1 binding, higher = more signal;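 also: score merges emission near 667 nm with signal to noise over three replicate slides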
# [10] = tested on: Inhibin beta A chain (activin A); assay: INHBA (activin A) binders on microarrays, primary screen, biochemical, small-molecule microarray, 635 nm fluorescence scan (AID 1107); conditions: small-molecule microarray binding, higher = more signal;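 also: mouse activin A protein probed at 4.33 µg/mL on printed slides; score merges bound-protein fluorescence near 667 nm with spot signal-to-noise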
# Sequence of Dickkopf-related protein 1 (Homo sapiens) (O94907 whole entry, looked up): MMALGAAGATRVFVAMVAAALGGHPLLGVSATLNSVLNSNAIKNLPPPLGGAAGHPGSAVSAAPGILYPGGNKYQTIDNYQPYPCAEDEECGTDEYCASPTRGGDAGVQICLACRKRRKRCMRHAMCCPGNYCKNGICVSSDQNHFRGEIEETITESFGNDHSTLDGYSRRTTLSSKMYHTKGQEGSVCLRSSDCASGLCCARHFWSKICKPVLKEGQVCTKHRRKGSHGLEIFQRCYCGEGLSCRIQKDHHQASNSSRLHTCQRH
# Sequence of Epidermal growth factor receptor (Homo sapiens) (P00533 whole entry, looked up): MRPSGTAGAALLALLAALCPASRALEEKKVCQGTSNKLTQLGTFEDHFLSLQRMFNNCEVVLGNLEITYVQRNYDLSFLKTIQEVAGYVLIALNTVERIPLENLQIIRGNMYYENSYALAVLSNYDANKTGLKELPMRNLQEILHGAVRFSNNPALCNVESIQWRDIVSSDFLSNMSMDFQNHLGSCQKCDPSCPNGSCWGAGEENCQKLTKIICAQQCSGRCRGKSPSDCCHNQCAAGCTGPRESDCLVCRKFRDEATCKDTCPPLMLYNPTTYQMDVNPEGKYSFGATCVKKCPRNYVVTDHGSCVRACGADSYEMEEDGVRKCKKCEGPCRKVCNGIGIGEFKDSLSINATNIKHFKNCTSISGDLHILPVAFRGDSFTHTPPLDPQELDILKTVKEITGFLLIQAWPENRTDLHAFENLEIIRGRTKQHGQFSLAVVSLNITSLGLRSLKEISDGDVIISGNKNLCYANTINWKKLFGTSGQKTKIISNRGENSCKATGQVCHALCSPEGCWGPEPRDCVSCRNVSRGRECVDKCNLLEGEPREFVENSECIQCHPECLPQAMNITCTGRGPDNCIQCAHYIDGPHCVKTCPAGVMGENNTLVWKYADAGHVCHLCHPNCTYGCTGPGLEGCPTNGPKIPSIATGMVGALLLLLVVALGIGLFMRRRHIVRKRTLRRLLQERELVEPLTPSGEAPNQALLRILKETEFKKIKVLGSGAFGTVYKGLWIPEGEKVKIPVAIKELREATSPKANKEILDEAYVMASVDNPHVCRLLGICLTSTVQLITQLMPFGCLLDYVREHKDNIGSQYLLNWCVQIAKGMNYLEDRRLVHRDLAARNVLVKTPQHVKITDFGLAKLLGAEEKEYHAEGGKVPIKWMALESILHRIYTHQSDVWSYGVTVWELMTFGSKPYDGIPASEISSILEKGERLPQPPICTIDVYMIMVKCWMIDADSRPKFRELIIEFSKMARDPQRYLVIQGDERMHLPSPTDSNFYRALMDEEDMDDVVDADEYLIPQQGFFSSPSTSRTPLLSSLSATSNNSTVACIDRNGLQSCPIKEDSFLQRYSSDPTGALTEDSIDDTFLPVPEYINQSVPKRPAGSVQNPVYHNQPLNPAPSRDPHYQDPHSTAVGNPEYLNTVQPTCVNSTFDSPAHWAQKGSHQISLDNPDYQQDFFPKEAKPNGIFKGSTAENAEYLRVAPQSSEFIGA
# Sequence of Fibroblast growth factor 10 (Homo sapiens) (O15520 whole entry, looked up): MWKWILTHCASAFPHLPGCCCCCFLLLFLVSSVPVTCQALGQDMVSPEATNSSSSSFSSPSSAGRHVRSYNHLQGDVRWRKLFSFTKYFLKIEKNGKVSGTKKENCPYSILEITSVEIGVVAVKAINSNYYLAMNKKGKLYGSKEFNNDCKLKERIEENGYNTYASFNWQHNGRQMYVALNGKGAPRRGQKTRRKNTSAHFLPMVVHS
# Sequence of Follistatin-related protein 3 (Homo sapiens) (O95633 whole entry, looked up): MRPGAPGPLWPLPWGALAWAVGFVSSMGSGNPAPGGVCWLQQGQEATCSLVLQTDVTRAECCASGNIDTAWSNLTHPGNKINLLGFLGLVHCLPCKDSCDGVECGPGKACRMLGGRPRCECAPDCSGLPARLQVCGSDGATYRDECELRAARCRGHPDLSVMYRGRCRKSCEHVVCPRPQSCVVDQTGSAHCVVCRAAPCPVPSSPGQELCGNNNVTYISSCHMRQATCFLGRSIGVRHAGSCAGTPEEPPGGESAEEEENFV
SMILES,composite z-score [1],composite z-score [2],composite z-score [3],z-score [4],composite z-score [5],composite z-score [6],composite z-score [7],composite z-score [8],composite z-score [9],composite z-score [10]
COCCOC(=O)N1C(=O)[C@@]2(c3cc(C#CC4(O)CCCCCC4)ccc31)[C@H](c1ccc(O)cc1)N1[C@H](c3ccccc3)[C@H](c3ccccc3)OC(=O)[C@H]1[C@@H]2C(=O)N1CCc2cc(OC)c(OC)cc2C1,1.23,-0.226,0.687,-0.597 (inactive),-0.681,-0.32,-0.705,-1.15,-0.591,0.0107
O=C1C2C=CC(C(O)c3ccccn3)N(Nc3ccccc3F)C2C(=O)N1c1ccccc1 (stereo not given),0.205,0.19,0.461,-0.0196 (inactive),0.0698,-0.0392,0.0563,-0.0532,0.124,0.926
CC1CC/C=C\[C@H]2OC34C=CCN(CCN5CCOCC5)C(=O)[C@H]3N(CCCCCO)C(=O)[C@@H]4C2C(=O)O1 (stereo not given in full),-0.31,-0.605,-0.824,-0.282 (inactive),-0.352,-0.444,-0.559,-0.507,-0.0732,1.01
CC1CC/C=C\[C@H]2OC34C=CCN(c5ccc6ccccc6c5)C(=O)[C@H]3N(CCCCCO)C(=O)[C@@H]4C2C(=O)O1 (stereo not given in full),0.207,0.207,0.62,0.375 (inactive),-1.34,-1.25,0.0445,-0.213,-1.58,-0.522
C=C[C@@H](C)[C@@H](OC(=O)Nc1ccc(OC)cc1)c1ccc(O)c2ccccc12,1.13,-0.241,-0.576,-0.0898 (inactive),0.856,0.357,0.762,0.723,0.475,1.24
Cc1ccc(F)cc1S(=O)(=O)N[C@@H]1CCN(Cc2ccc(C(F)(F)F)cc2)C1,-0.245,0.735,-0.565,0.169 (inactive),-0.425,-1.41,-0.444,-0.769,0.0494,-0.127
O=C1O[C@H](c2ccccc2)[C@H](c2ccccc2)N2[C@H]1[C@@H](C(=O)NC[C@H](O)c1ccccc1)[C@]1(C(=O)Nc3ccc(C#CC4(O)CCCCCC4)cc31)[C@H]2c1ccccc1OCCO,1.51,-0.26,-0.313,-1.11 (inactive),1.17,1.16,-0.028,0.948,0.178,0.048
CCCCCCC#C[Si](O[C@H](c1ccccc1)c1cn([C@H](C)c2ccccc2)nn1)(C(C)C)C(C)C,0.693,-0.167,-0.365,-0.209 (inactive),0.547,0.565,0.483,0.841,1.25,0.327
CC(C)C(=C=CC[C@H](O)c1ccccc1OCCO)CCO,0.0112,0.292,-0.0417,0.232 (inactive),0.0544,-0.144,-0.585,-0.449,-0.679,0.913
[N-]=[N+]=NCc1ccccc1[C@@H]1OC(c2ccc(OCCCO)cc2)=N[C@]1(Cc1ccccc1)C(=O)O,1.03,0.175,0.917,-0.013 (inactive),0.661,0.294,-0.321,-0.086,-0.617,1.2
COCCCNC(=O)[C@@]1(Cc2ccccc2I)c2ccccc2C(=O)N(Cc2ccccc2)[C@H]1c1ccc(CO)cc1,-0.67,-0.113,0.394,-0.356 (inactive),-1.25,-1.43,-2.16,-1.56,-1.41,-1.59
C=C[C@H](C)[C@H](O)c1ccc(OCCO)cc1,0.771,-0.564,0.883,-0.961 (inactive),-0.772,-1.21,-1.58,-0.607,-1.97,-2.79
Cc1ccc([C@H]2C(C(=O)O)=C[C@@H](C(C)C)N2S(=O)(=O)c2ccc(C)cc2)cc1,0.853,0.309,0.68,-0.349 (inactive),0.265,0.914,-0.206,-0.103,-0.329,0.479
Cc1ccc(S[C@]2(C(=O)NCCCN(C)C)CC(=O)N(C(C)C)[C@@H]2c2ccc(CO)cc2I)cc1,1.37,0.17,0.789,-1.44 (inactive),-0.238,-0.627,-0.228,-0.137,-0.827,1.1
CC(C)(C)OC(=O)CC[C@@]1(C(=O)N2CCOCC2)N=C(c2ccc(OCCCO)cc2)O[C@@H]1c1ccccc1N=[N+]=[N-],1.3,0.981,1.04,-1.07 (inactive),1.33,0.451,0.295,1.13,0.458,1.03
O[C@@H](Cc1ccccc1)[C@@H](/C=C/c1ccccc1)NCc1ccccc1Br,-1.01,0.151,1.16,0.761 (inactive),-1.98,-1.45,-1.37,-2.06,-1.42,0.52

SMILES,composite z-score [1],composite z-score [2],composite z-score [3],z-score [4],composite z-score [5],composite z-score [6],composite z-score [7],composite z-score [8],composite z-score [9],composite z-score [10]
O=C1OCCC=C[C@H]2OC34C=CCN(CCN5CCOCC5)C(=O)[C@H]3N(CCO)C(=O)[C@@H]4C12 (stereo not given in full),-0.378,-0.507,-0.771,-0.197 (inactive),0.217,-0.594,-0.803,-0.0836,0.794,0.612
COc1ccc(C(=O)Nc2cccc(CN3C(=O)[C@@]4(O[C@@H](CCn5cc([C@H](O)c6ccccc6)nn5)[C@H]([Si](C)(C)c5ccc(OC)cc5)[C@H]4C)c4ccccc43)c2)cc1,1.19,0.142,0.634,-1.46 (inactive),1.21,0.175,-0.219,0.206,0.249,1.16
CN1C(=O)C2C=CC(C(O)c3ccc(Br)cc3)N(Nc3ccccc3)C2C1=O (stereo not given),-0.186,0.528,1.03,1.11 (inactive),-0.583,-1.21,-1.3,-1.09,-1.49,1.12
COc1ccc(C(=O)Nc2cccc(CN3C(=O)[C@@]4(O[C@@H](CC(=O)N5Cc6ccccc6C[C@H]5CO)[C@H]([Si](C)(C)c5ccc(OC)cc5)[C@H]4C)c4ccccc43)c2)cc1,1.42,-0.287,-0.0642,-1.14 (inactive),0.639,0.363,0.978,1.24,1.11,0.551
C=C(C(=O)CC[C@@H](OC(=O)c1cccnc1)c1ccc(CO)o1)C(C)C,0.392,-0.174,-0.36,1.38 (inactive),1.16,0.803,0.152,0.933,0.479,1.04
O=C1OCCC/C=C\[C@H]2OC34C=CCN(Cn5nnc6ccccc65)C(=O)[C@H]3N(CCCO)C(=O)[C@@H]4C12 (stereo not given in full),0.649,-0.282,0.741,0.288 (inactive),-1.34,-0.556,-1.43,-0.921,-1.16,-0.0648
O=C(CS)NCCCCCNC(=O)[C@H]1C[C@H]2C(=O)N[C@@H](Cc3ccccc3)C(=O)N2[C@H]1c1cccc(OCCO)c1,1.4,0.185,0.373,0.101 (inactive),1.41,1.36,0.98,1.42,1.61,0.597
O=C1O[C@@H](c2ccccc2)[C@@H](c2ccccc2)N2[C@@H](c3ccc(O)cc3)[C@]3(C(=O)Nc4ccccc43)[C@@H](C(=O)NC[C@H](O)c3ccccc3)[C@H]12,0.851,-0.139,0.0547,0.576 (inactive),0.117,-1.28,0.249,0.244,0.259,-0.297
COc1ccc([Si](C)(C)[C@@H]2[C@@H](CCO)O[C@]3(C(=O)N(Cc4ccc(N5C(=O)c6cccc7cccc5c67)cc4)c4ccccc43)[C@H]2C)cc1,1.03,0.0129,0.598,-1.11 (inactive),-0.66,-0.445,-1.13,-0.66,-0.674,-0.194
[N-]=[N+]=NCc1ccccc1C[C@]1(C(=O)NCCN2CCOCC2)N=C(c2ccc(OCCCO)cc2)O[C@H]1c1ccccc1CN=[N+]=[N-],1.5,0.304,0.71,-1.27 (inactive),1.48,1.32,0.357,0.535,0.16,0.928
[N-]=[N+]=NCc1ccccc1C[C@@]1(C(=O)NCc2ccccc2)N=C(c2ccc(OCCCO)cc2)O[C@@H]1c1ccccc1CN=[N+]=[N-],1.39,1.09,1.06,0.48 (inactive),0.639,1.13,-0.286,-0.0894,-0.242,0.123
[N-]=[N+]=Nc1ccccc1[C@H]1OC(c2ccc(OCCCO)cc2)=N[C@@]1(CCS(=O)(=O)c1ccccc1)C(=O)N1CCOCC1,1.5,1.8,1.46,-0.829 (inactive),1.26,1.16,0.211,0.924,-0.169,0.891
CO[C@H]1O[C@H](CO)[C@@H](OC(=O)Nc2ccc(C(F)(F)F)cc2)[C@H](OC(=O)Nc2ccccc2)[C@@H]1OC(=O)Nc1ccccc1,1.02,-0.442,0.144,-0.577 (inactive),1.07,1.23,0.74,0.743,0.295,0.378
O=C1C2C=CC(C(O)c3ccc(-c4ccccc4)s3)N(Nc3ccccc3F)C2C(=O)N1c1ccccc1 (stereo not given),0.913,1.22,1.27,0.25 (inactive),0.772,0.806,0.247,0.817,0.0154,0.948
COC(=O)c1c(CC[C@@H](CO)NC(=O)Nc2ncn[nH]2)oc(C(=O)Cc2ccccc2)c1C(=O)OC,0.0638,0.0272,-0.0621,0.801 (inactive),1.08,0.938,0.596,1.01,0.957,0.616
Cc1ccc(S(=O)(=O)N2CC(C(=O)O)=CCC2c2ccccc2)cc1 (stereo not given),1.11,0.133,0.696,0.566 (inactive),-0.265,-0.5,-0.638,-0.95,-1.6,-0.538
